Test results as given in PubChem BioAssay.
The source made the active and inactive calls.

Legend:
[1] = optical density shifts of acrAB sulA E. coli – strain DRC41, OD650, 48 h, E. coli filamentation inducer project, primary screen (AID 1152); settings: higher = more signal, called active from +8 up or from −8 down;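 also: E. coli MC1000 strain DRC41 lacking acrAB efflux pump and sulA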
[2] = probe aLefty1 binding on compound microarray – biochemical, small-molecule microarray, 635/667 nm fluorescence, primary screen (AID 1153); settings: higher = more signal;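 also: score merges spot fluorescence with signal-to-noise ratio from the scanned slide images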
[3] = plasmodial surface anion channel blockers, osmotic lysis – cell-based, P. falciparum Indochina, OD700, 1 h, primary screen (AID 1154); settings: P. falciparum Indochina infected RBC osmotic lysis, higher = more signal, called active from +8 up or from −8 down
[4] = plasmodial surface anion channel blockers, osmotic lysis – cell-based, P. falciparum Indochina, OD700, 2 h, primary screen (AID 1155);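 also: lysis reports solute entry through the parasite surface anion channel PSAC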; settings: P. falciparum Indochina infected erythrocytes, higher = more signal, called active from +8 up or from −8 down
[5] = changes in parasitized red cell lysis, either direction – P. falciparum Indochina, OD700, 3 h, PSAC antagonist project, primary screen (AID 1156); settings: P. falciparum-infected erythrocytes, osmotic lysis, higher = more signal, called active from +8 up or from −8 down
[6] = plasmodial surface anion channel blockers, osmotic lysis – cell-based, P. falciparum Indochina, OD700, 18 h, primary screen (AID 1157); settings: P. falciparum Indochina infected erythrocytes, osmotic lysis OD700, 18 h; higher = more signal, called active from +8 up or from −8 down
[7] = S6 kinase pathway phospho-S6 level changes – cell-based, A549, cytoblot, luminescence, serum-stimulated, primary screen (AID 1158); settings: 5 h, higher = more signal;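 also: serum-stimulated A549 lung adenocarcinoma cells; signal is phosphorylated S6 detected by cytoblot immunostaining with HRP secondary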
[8] = target: NADPH oxidase 2 (Homo sapiens) (UniProt P04839); assay: compounds shifting NOX2 Amplex Red fluorescence – cell-based, HEK293-NOX2, PMA-stimulated, NOX inhibitor project, primary screen (AID 1159); settings: 45 min, higher = more signal, called active from +8 up or from −8 down; also: test concentration not given here
Chain of NADPH oxidase 2 (Homo sapiens) (P04839 whole entry, looked up): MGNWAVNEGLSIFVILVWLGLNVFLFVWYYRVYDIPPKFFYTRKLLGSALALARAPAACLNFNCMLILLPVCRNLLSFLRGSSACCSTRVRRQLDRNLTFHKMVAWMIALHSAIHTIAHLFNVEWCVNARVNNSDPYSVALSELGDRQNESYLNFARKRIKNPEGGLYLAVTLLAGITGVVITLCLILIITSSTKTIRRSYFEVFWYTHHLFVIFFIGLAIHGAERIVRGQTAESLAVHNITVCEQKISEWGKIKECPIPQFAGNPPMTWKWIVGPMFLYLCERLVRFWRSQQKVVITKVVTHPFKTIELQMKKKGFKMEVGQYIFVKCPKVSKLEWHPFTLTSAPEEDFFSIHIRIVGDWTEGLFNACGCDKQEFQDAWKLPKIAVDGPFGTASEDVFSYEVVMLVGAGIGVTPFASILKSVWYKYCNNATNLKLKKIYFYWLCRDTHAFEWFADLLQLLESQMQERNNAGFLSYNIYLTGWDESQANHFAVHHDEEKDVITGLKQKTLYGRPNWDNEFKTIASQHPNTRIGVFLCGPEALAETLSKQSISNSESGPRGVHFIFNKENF

[9] = target: NADPH oxidase 4 (Homo sapiens) (UniProt Q9NPH5); assay: compounds shifting NOX4 Amplex Red fluorescence – cell-based, HEK293-NOX4, tetracycline-induced, NOX inhibitor project, primary screen (AID 1160); settings: HEK293-NOX4, Amplex Red H2O2 fluorescence, 45 min; higher = more signal, called active from +8 up or from −8 down
Chain of NADPH oxidase 4 (Homo sapiens) (Q9NPH5 whole entry, looked up): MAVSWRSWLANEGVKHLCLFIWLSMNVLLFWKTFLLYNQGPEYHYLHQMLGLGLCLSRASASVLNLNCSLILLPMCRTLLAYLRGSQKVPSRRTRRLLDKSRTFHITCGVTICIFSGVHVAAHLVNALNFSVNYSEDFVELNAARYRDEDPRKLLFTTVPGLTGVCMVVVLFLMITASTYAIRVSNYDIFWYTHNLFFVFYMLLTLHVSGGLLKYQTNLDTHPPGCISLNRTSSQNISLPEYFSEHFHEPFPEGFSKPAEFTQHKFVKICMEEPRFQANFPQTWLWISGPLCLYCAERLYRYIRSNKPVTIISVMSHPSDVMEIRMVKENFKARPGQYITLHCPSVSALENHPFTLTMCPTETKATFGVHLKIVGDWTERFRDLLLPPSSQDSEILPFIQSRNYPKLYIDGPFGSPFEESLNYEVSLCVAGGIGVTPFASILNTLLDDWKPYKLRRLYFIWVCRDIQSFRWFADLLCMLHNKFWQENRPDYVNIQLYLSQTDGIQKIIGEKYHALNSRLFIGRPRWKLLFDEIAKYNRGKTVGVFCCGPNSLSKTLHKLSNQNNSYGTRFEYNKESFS

[10] = target: NADPH oxidase 5 (Homo sapiens) (UniProt Q96PH1); assay: compounds shifting NOX5 Amplex Red fluorescence – cell-based, HEK293-NOX5, NOX inhibitor project, primary screen (AID 1161); settings: HEK293-NOX5, ionomycin, 45 min, higher = more signal
Chain of NADPH oxidase 5 (Homo sapiens) (Q96PH1 whole entry, looked up): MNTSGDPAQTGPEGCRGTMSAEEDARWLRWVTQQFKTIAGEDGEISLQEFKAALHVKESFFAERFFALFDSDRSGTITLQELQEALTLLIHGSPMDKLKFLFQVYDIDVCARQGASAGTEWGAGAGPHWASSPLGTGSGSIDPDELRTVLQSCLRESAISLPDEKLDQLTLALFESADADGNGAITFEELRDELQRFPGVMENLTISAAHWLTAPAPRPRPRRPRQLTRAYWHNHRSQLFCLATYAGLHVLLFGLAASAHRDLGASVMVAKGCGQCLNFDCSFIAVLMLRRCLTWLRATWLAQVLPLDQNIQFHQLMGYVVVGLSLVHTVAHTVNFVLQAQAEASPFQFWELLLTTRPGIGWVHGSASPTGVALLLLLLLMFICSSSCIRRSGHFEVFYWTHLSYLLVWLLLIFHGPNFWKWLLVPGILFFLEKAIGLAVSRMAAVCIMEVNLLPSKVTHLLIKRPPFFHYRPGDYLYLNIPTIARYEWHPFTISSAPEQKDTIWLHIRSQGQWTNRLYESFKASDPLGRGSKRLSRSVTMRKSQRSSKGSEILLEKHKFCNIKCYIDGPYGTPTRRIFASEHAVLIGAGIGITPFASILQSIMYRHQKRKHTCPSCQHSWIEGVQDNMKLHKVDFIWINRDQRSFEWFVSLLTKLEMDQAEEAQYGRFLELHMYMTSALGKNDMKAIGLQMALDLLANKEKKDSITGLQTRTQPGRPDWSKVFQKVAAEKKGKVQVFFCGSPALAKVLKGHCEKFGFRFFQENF

[11] = compound effects on lung adenocarcinoma cell viability – A549, calcein-AM fluorescence, 48 h, basal, profiling panel (AID 1162); settings: higher = more signal; also: test concentration not given here
[12] = compound effects on differentiated 3T3-L1 adipocyte viability – cell-based, 3T3-L1 adipocytes, calcein-AM fluorescence, 48 h, basal, profiling panel (AID 1163); settings: 3T3-L1 adipocytes viability, higher = more signal; also: test concentration not given here
[13] = compound effects on hepatocellular carcinoma cell viability – HepG2, calcein-AM fluorescence, 48 h, basal, profiling panel (AID 1164); settings: higher = more signal; also: test concentration not given here
[14] = compound effects on multiple myeloma cell viability – MM1S, calcein-AM fluorescence, 48 h, basal, profiling panel (AID 1165); settings: higher = more signal;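 also: viability of MM1S multiple myeloma cells under basal unstimulated conditions; test concentration not given here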
[15] = calcein-AM signal in unstimulated myeloma cells – cell-based, calcein-AM fluorescence, 48 h, PK04 Diversity Set, profiling panel (AID 1166); settings: RPMI8226 myeloma viability, higher = more signal;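 also: cells grown under basal conditions without added stimulus; test concentration not given here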
[16] = JC-1 mitochondrial signal, unstimulated HepG2 cells – cell-based, JC-1 fluorescence, 24 h, 100 nL compound, profiling panel (AID 1167); settings: HepG2 mitochondrial potential, higher = more signal; also: test concentration not given here
[17] = JC-1 mitochondrial signal, unstimulated adipocytes – cell-based, JC-1 fluorescence, 3T3-L1 adipocytes, 24 h, 100 nL compound, profiling panel (AID 1168); settings: JC-1 mitochondrial fluorescence, higher = more signal, called active from +8 up or from −8 down; also: test concentration not given here
[18] = JC-1 mitochondrial signal, unstimulated myeloma cells – cell-based, JC-1 fluorescence, RPMI8226, 24 h, 100 nL compound, profiling panel (AID 1169); settings: JC-1 mitochondrial potential fluorescence, higher = more signal; also: test concentration not given here
[19] = JC-1 mitochondrial signal, unstimulated MM1S myeloma – cell-based, JC-1 fluorescence, 24 h, 100 nL compound, profiling panel (AID 1170); settings: MM1S mitochondrial potential, higher = more signal; also: test concentration not given here
[20] = resazurin metabolic signal in A549 cells – cell-based, resazurin fluorescence, 24 h, PK04 Diversity Set, profiling panel (AID 1171); settings: A549 viability, higher = more signal, called active from +8 up or from −8 down; also: test concentration not given here

| SMILES | z-score [1] | composite z-score [2] | z-score [3] | z-score [4] | z-score [5] | z-score [6] | z-score [7] | z-score [8] | z-score [9] | z-score [10] | z-score [11] | z-score [12] | z-score [13] | z-score [14] | z-score [15] | z-score [16] | z-score [17] | z-score [18] | z-score [19] | z-score [20] |
| --- | --- | --- | --- | --- | --- | --- | --- | --- | --- | --- | --- | --- | --- | --- | --- | --- | --- | --- | --- | --- |
| O=C1[C@@]23C=C(Br)[C@H](C[C@@H]2COC3)[C@]12CO2 | -0.508 (inactive) | 0.151 | 0.483 (inactive) | -0.0352 (inactive) | -0.103 (inactive) | -0.334 (inactive) | 0.424 | 0.447 (inactive) | -1.92 (inactive) | -4.05 | -0.186 | -0.959 | -1.1 | -3.17 | -2.02 | -2.21 | -1.42 (inactive) | -1.3 | -2.19 | -0.453 (inactive) |
| COc1ccc([C@H]2C[C@H]3C(Br)=C[C@@]2(CO)C(=O)[C@]32CO2)cc1 | -0.532 (inactive) | -0.144 | -0.0473 (inactive) | 0.316 (inactive) | -0.231 (inactive) | -0.039 (inactive) | -0.578 | 0.24 (inactive) | 0.624 (inactive) | -0.268 | -0.0583 | -0.335 | -0.898 | -2.71 | -0.106 | -2.76 | 0.134 (inactive) | -0.401 | -1.09 | 0.417 (inactive) |
| CC[C@@H]1C=C(C(=O)O)[C@H](c2cccc3ccccc23)N1S(=O)(=O)c1ccc(C)cc1 | -0.453 (inactive) | 0.0774 | 1.26 (inactive) | 1.2 (inactive) | -0.129 (inactive) | 0.708 (inactive) | -0.769 | 0.338 (inactive) | -0.931 (inactive) | 0.133 | -1.17 | -0.101 | 0.338 | -0.585 | -0.392 | -0.384 | 0.291 (inactive) | 1.17 | -1.16 | -0.376 (inactive) |
| COc1ccc([C@H]2OC[C@@H]3CCC(=O)N32)cc1 | 0.0137 (inactive) | 0.0868 | 0.4 (inactive) | 0.698 (inactive) | -0.297 (inactive) | 0.48 (inactive) | 0.0166 | 0.982 (inactive) | 0.342 (inactive) | -0.0609 | -0.245 | -0.315 | -0.0392 | -0.804 | 0.502 | 0.0252 | -0.139 (inactive) | -0.225 | -0.1 | 0.109 (inactive) |
| O=C1O[C@@H](c2ccccc2)[C@@H](c2ccccc2)N2[C@@H](c3ccc(OCCO)cc3)[C@]3(C(=O)Nc4ccc(C#CCCO)cc43)[C@@H](C(=O)NC[C@H](O)c3ccccc3)[C@H]12 | 0.591 (inactive) | 0.708 | 3.19 (inactive) | 1.4 (inactive) | 1.53 (inactive) | 0.688 (inactive) | 0.136 | 2.21 (inactive) | 1.71 (inactive) | 0.235 | 0.225 | -0.0616 | 0.808 | -0.301 | 0.407 | -0.821 | -1.33 (inactive) | -0.479 | -0.468 | -0.293 (inactive) |
